Assay results reported in PubChem BioAssay (NCI).
Compounds without any hit were thinned out: in the full panel of roughly 79,000, 15% have a hit. Activity calls are given as the source filed them. Cut-off read from the data, not from the text of the source: active = growth inhibition above about 70%; inactive = the rest.

Tests used:
[1] = NCI Yeast Anticancer Drug Screen. Data for the rad52 strain (AID 147);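 note: 0% = growth of vehicle-treated control cultures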; conditions: S. cerevisiae rad52 mutant growth inhibition, active compounds read high
Procedure, shortened: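 Vehicle-treated cultures served as the reference for growth inhibition of compound-exposed yeast bearing a DNA repair mutation.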

[2] = NCI Yeast Anticancer Drug Screen. Data for the wt1 strain (AID 149);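 note: 0% = growth of vehicle-treated wt1 cultures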; conditions: S. cerevisiae wt1 strain (SPY 50644) growth inhibition, active compounds read high
Procedure, shortened: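 wt1 strain grown with compound or vehicle; inhibition taken from the growth difference.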

[3] = NCI Yeast Anticancer Drug Screen. Data for the rad50EPP+ strain (AID 151);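 note: 0% = growth of vehicle-treated control cultures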; conditions: S. cerevisiae rad50 mutant strain, active compounds read high
Procedure, shortened: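 In this screen, rad50EPP+ yeast were exposed to compounds. Growth inhibition was scored against vehicle-treated controls.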

[4] = NCI Yeast Anticancer Drug Screen. Data for the mec2-1 strain (AID 157); conditions: S. cerevisiae mec2-1 strain, active compounds read high
Procedure, shortened: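 Vehicle-treated cultures served as reference for growth inhibition of compound-exposed mec2-1 yeast.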

[5] = NCI Yeast Anticancer Drug Screen. Data for the rad14 strain (AID 159);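 note: 0% = growth of vehicle-treated control cultures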; conditions: S. cerevisiae rad14 strain growth inhibition, active compounds read high
Procedure, shortened: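 DNA repair-defective yeast, compound-exposed; % growth inhibition derived by comparison with vehicle-treated controls.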

[6] = NCI Yeast Anticancer Drug Screen. Data for the sgs1 mgt1 strain (AID 161);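 note: 0% = growth of cultures given vehicle only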; conditions: S. cerevisiae sgs1 mgt1 strain, active compounds read high
Procedure, shortened: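 Test agents were incubated with a DNA-repair-mutant yeast strain. Growth was then read and compared against vehicle-treated controls.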

[7] = NCI Yeast Anticancer Drug Screen. Data for the CLN2oe strain (AID 163);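 note: 0% = growth of vehicle-only control cultures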; conditions: S. cerevisiae CLN2oe strain, active compounds read high
Procedure, shortened: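 Inhibition relative to vehicle-treated yeast is reported. Cells: strain with genetic alteration in cell-cycle control, grown with compound.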

[8] = NCI Yeast Anticancer Drug Screen. Data for the cln2 rad14 strain (AID 165);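 note: 0% = growth equal to vehicle treated cultures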; conditions: S. cerevisiae cln2 rad14 strain, active compounds read high
Procedure, shortened: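 Each compound was tested on cln2 rad14 yeast. Inhibition of growth was calculated against vehicle-exposed controls.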

[9] = NCI Yeast Anticancer Drug Screen. Data for the bub3 strain (AID 167); conditions: S. cerevisiae bub3 mutant strain, active compounds read high
Procedure, shortened: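 In this screen, a yeast mutant lacking normal mitotic checkpoint function is challenged with compound. Relative growth versus vehicle gives the inhibition value.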

[10] = NCI Yeast Anticancer Drug Screen. Data for the wt2 strain (AID 169);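 note: 0% = growth of vehicle-treated yeast cultures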; conditions: S. cerevisiae wt2 strain growth inhibition, active compounds read high
Procedure, shortened: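 Inhibition of yeast growth was determined after compound treatment, normalised to controls receiving only vehicle.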

[11] = NCI Yeast Anticancer Drug Screen. Data for the sgs1 strain (AID 173);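 note: 0% = growth of vehicle-only control cultures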; conditions: S. cerevisiae sgs1 mutant, active compounds read high
Procedure, shortened: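 Screen format: yeast with repair or checkpoint alterations, compound exposure, growth read relative to vehicle.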

[12] = NCI Yeast Anticancer Drug Screen. Data for the mlh1 rad18 strain (AID 175); conditions: S. cerevisiae mlh1 rad18 strain growth inhibition, active compounds read high
Procedure, shortened: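 Vehicle-treated cultures served as the reference for growth inhibition in a yeast strain carrying DNA damage repair alterations exposed to each compound.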

[13] = NCI Yeast Anticancer Drug Screen. Data for the rad18 strain (AID 177); conditions: S. cerevisiae rad18 mutant growth inhibition, active compounds read high
Procedure, shortened: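 Test articles were incubated with altered yeast defective in DNA damage repair. Results are given as inhibition of growth versus vehicle.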

[14] = NCI Yeast Anticancer Drug Screen. Data for the rad50 strain (AID 155);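 note: 0% = growth of vehicle-only cultures of the same strain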; conditions: S. cerevisiae rad50 strain growth inhibition, active compounds read high
Procedure, shortened: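 DNA repair mutant yeast, compound exposure, growth read-out; inhibition is taken relative to vehicle.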

[15] = NCI Yeast Anticancer Drug Screen. Data for the mlh1 strain (AID 171);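 note: 0% = growth of vehicle-treated control cultures of the same strain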; conditions: S. cerevisiae mlh1 strain growth inhibition, active compounds read high
Procedure, shortened: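 Vehicle-normalised growth inhibition of a repair- or checkpoint-altered yeast strain following compound treatment.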

[16] = at 5.0 µM (retest, dose inferred, filed as 0.5)
[17] = at 50.0 µM (retest, dose inferred, filed as 5.0)

Measured: growth inhibition

COc1cc(CNc2ccc(C(C)C)cc2)cc(OC)c1OC
inactive: [1]; at 1.2 µM 21% | [1]; at 3.7 µM 3% | [1]; at 11.0 µM -17% | [1]; at 33.0 µM 13% | [2]; at 1.2 µM 1% | [2]; at 3.7 µM 15% | [2]; at 11.0 µM 7% | [2]; at 33.0 µM -8% | [2]; at 100.0 µM 56% | [3]; at 1.2 µM -4% | [3]; at 3.7 µM -6% | [3]; at 11.0 µM 5% | [3]; at 33.0 µM 26% | [3]; at 100.0 µM 28% | [4]; at 1.2 µM 8% | [4]; at 3.7 µM -8% | [4]; [16] -42% | [4]; at 11.0 µM -4% | [4]; at 33.0 µM -25% | [4]; [17] 1% | [4]; at 50.0 µM 25.4% | [4]; at 100.0 µM 59% | [5]; at 1.2 µM -6% | [5]; at 3.7 µM -17% | [5]; at 11.0 µM -31% | [5]; at 33.0 µM -50% | [6]; [16] -7% | [6]; [17] 25% | [6]; at 50.0 µM 64% | [7]; at 1.2 µM -12% | [7]; at 3.7 µM -19% | [7]; at 11.0 µM -28% | [7]; at 33.0 µM -50% | [7]; at 100.0 µM -4% | [8]; [16] 6% | [8]; [17] 24% | [8]; at 50.0 µM 6.85% | [9]; at 1.2 µM -13% | [9]; at 3.7 µM -22% | [9]; [16] 13% | [9]; at 11.0 µM -26% | [9]; at 33.0 µM -6% | [9]; at 50.0 µM 65.2% | [10]; at 1.2 µM -1% | [10]; at 3.7 µM -26% | [10]; at 11.0 µM -9% | [10]; at 33.0 µM -20% | [10]; at 100.0 µM 69% | [11]; at 1.2 µM 26% | [11]; at 3.7 µM 23% | [11]; at 11.0 µM 21% | [11]; at 33.0 µM 11% | [12]; [16] -11% | [12]; [17] 32% | [12]; at 50.0 µM 55.7% | [13]; at 1.2 µM 4% | [13]; at 3.7 µM 9% | [13]; at 11.0 µM -5% | [13]; at 33.0 µM 9% | [13]; at 100.0 µM 64%
active: [1]; at 100.0 µM 78% | [5]; at 100.0 µM 72% | [9]; [17] 78% | [9]; at 100.0 µM 71% | [11]; at 100.0 µM 84%

Cc1ccc2c(ccc(/C=C/c3ccc(O)c4ncccc34)[n+]2C)c1
inactive: [1]; at 1.2 µM 17% | [1]; at 3.7 µM 46% | [2]; at 1.2 µM 4% | [2]; at 3.7 µM 30% | [3]; at 1.2 µM 3% | [3]; at 3.7 µM 27% | [3]; at 11.0 µM 60% | [14]; at 1.2 µM 1% | [14]; at 3.7 µM 41% | [14]; [16] 40% | [4]; at 1.2 µM 10% | [4]; at 3.7 µM 37% | [4]; [16] 43% | [5]; at 1.2 µM -15% | [5]; at 3.7 µM 37% | [6]; [16] 23% | [7]; at 1.2 µM -6% | [7]; at 3.7 µM 18% | [8]; [16] 17% | [9]; at 1.2 µM 18% | [9]; at 3.7 µM 33% | [9]; [16] 10% | [10]; at 1.2 µM -16% | [10]; at 3.7 µM 2% | [10]; at 11.0 µM 53% | [15]; at 1.2 µM 15% | [15]; at 3.7 µM 60% | [11]; at 1.2 µM 18% | [11]; at 3.7 µM 45% | [13]; at 1.2 µM 17% | [13]; at 3.7 µM 31% | [13]; at 100.0 µM 63%
active: [1]; at 11.0 µM 89% | [1]; at 33.0 µM 94% | [1]; at 100.0 µM 81% | [2]; at 11.0 µM 85% | [2]; at 33.0 µM 94% | [2]; at 100.0 µM 81% | [3]; at 33.0 µM 87% | [3]; at 100.0 µM 79% | [14]; at 11.0 µM 88% | [14]; at 33.0 µM 93% | [14]; [17] 93% | [14]; at 100.0 µM 74% | [4]; at 11.0 µM 89% | [4]; at 33.0 µM 93% | [4]; [17] 94% | [4]; at 100.0 µM 77% | [5]; at 11.0 µM 90% | [5]; at 33.0 µM 94% | [5]; at 100.0 µM 77% | [6]; [17] 98% | [6]; at 50.0 µM 82% | [7]; at 11.0 µM 78% | [7]; at 33.0 µM 90% | [7]; at 100.0 µM 77% | [8]; [17] 95% | [8]; at 50.0 µM 84% | [9]; at 11.0 µM 87% | [9]; at 33.0 µM 91% | [9]; [17] 98% | [9]; at 50.0 µM 84.9% | [9]; at 100.0 µM 74% | [10]; at 33.0 µM 88% | [10]; at 100.0 µM 79% | [15]; at 11.0 µM 85% | [15]; at 33.0 µM 95% | [15]; at 100.0 µM 78% | [11]; at 11.0 µM 82% | [11]; at 33.0 µM 92% | [11]; at 100.0 µM 78% | [13]; at 11.0 µM 80% | [13]; at 33.0 µM 91%
